This is part of a sample that, as a whole, favours compounds with a hit. Of some 79,000 tested, about 15% had one in any assay. Calls of active or inactive are those of the source. Cut-off read from the data, not from the text of the source: active = growth inhibition above about 70%; inactive = the rest.
How the values were obtained:
[1] = NCI Yeast Anticancer Drug Screen. Data for the rad50 strain (AID 155);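 note: 0% = growth of vehicle-only cultures of the same strain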; settings: S. cerevisiae rad50 strain growth inhibition; at 50.0 µM; active compounds read high
Procedure, shortened: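 Readout: growth inhibition relative to vehicle-treated cultures. Compound exposure was carried out in a genetically defined yeast strain deficient in DNA damage repair.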

[2] = NCI Yeast Anticancer Drug Screen. Data for the mec2-1 strain (AID 157); settings: S. cerevisiae mec2-1 strain, at 50.0 µM, active compounds read high
Procedure, shortened: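 Yeast mec2-1 mutant treated with compound. Readout: growth inhibition vs vehicle controls.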

[3] = NCI Yeast Anticancer Drug Screen. Data for the sgs1 mgt1 strain (AID 161);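 note: 0% = growth of cultures given vehicle only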; settings: S. cerevisiae sgs1 mgt1 strain, at 50.0 µM, active compounds read high
Procedure, shortened: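 Inhibition of yeast growth, normalised to vehicle-treated controls, is reported for a strain bearing genetic alterations in DNA damage repair.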

[4] = NCI Yeast Anticancer Drug Screen. Data for the cln2 rad14 strain (AID 165);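 note: 0% = growth equal to vehicle treated cultures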; settings: S. cerevisiae cln2 rad14 strain, at 50.0 µM, active compounds read high
Procedure, shortened: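 cln2 rad14 yeast strain; compound exposure; growth inhibition read vs vehicle controls.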

[5] = NCI Yeast Anticancer Drug Screen. Data for the bub3 strain (AID 167); settings: S. cerevisiae bub3 mutant strain, at 50.0 µM, active compounds read high
Procedure, shortened: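 Readout: yeast growth inhibition, expressed relative to vehicle-only wells. The test organism is a mutant strain from a panel with lesions in DNA repair or checkpoint genes.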

[6] = NCI Yeast Anticancer Drug Screen. Data for the mlh1 rad18 strain (AID 175); settings: S. cerevisiae mlh1 rad18 strain growth inhibition; at 50.0 µM; active compounds read high
Procedure, shortened: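 Yeast w/ defined DNA-repair lesions; compound exposure; growth vs vehicle controls → % inhibition.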

Measured: growth inhibition

COC1OC(CBr)C(OC(=O)c2ccccc2)C(OC(C)=O)C1OC(C)=O (stereo not given)
inactive: [1] -23.9% | [2] -4.6% | [3] -12.2% | [4] 11% | [5] -1.5%

NC(=O)N/N=C1\CCn2cccc21
inactive: [1] -10.8% | [2] 1% | [3] -3.25% | [4] -2.2% | [5] 1.1%

Nc1nc2nc(Br)[nH]c2c(=O)[nH]1
inactive: [1] -5.5% | [2] -7.9% | [3] -29.3% | [4] -17.2% | [5] -14.2%

OCC1OC(n2cc[nH]c2=S)C(O)C1O (stereo not given)
inactive: [1] 8.5% | [2] 7.6% | [3] -2.6% | [4] 4.45% | [5] 10.2%

COc1ccc(CCN2CCc3c(C)c(C#N)c4nc5ccccc5n4c32)cc1OC
inactive: [1] 5.75% | [2] 26% | [3] 28.5% | [4] 12.1% | [5] 52.4%

Cc1ccc(S(=O)(=O)NCC(=O)OCc2ccccc2)cc1
inactive: [1] 4.15% | [2] 3.4% | [3] 1.2% | [4] -0.55% | [5] 12.4%

CC(C)c1ccc(OC(=O)Nc2c(Cl)cccc2Cl)cc1
inactive: [1] -18.4% | [2] -27.6% | [3] 5.95% | [4] 5.6% | [5] 7.2%

CC[N+](C)(CCO)C(Cc1ccccc1)c1ccccc1 (stereo not given)
inactive: [1] 8.5% | [2] -3.5% | [3] -0.1% | [4] -16.1% | [5] 19.5%

FC(F)(F)c1cc(Br)c2ccc3ncccc3c2n1
inactive: [1] 6.5% | [2] 8.3% | [3] -1.05% | [4] -5.2% | [5] 6.8%

CC(C)N(C=C(C#N)C#N)C(C)C
inactive: [1] 15.5% | [2] 7.5% | [3] -0.4% | [4] -57.5% | [5] 3.75%

CC(C)C1=CC2=C(C(=O)C1=O)C13CCCC(C)(C)C1CC2OC3=O (stereo not given)
inactive: [1] 14.3% | [2] -45.1% | [3] 23.6% | [4] -12.3% | [5] -2.6%

CN(C)S(=O)(=O)Cc1ccccc1
inactive: [1] 7.95% | [2] -6.65% | [3] -6.65% | [4] -73.5% | [5] 6.75%

ON(C(=NCc1ccccc1)c1ccccc1)c1ccccc1
inactive: [1] 2.25% | [2] 10.6% | [3] 9.65% | [4] -17.4% | [5] 12.4%

COc1ccc(C(c2cc3c(cc2O)OCO3)N2CCCCC2)c(OC)c1 (stereo not given)
inactive: [1] -31.2% | [2] -13.1% | [3] -12.2% | [4] -22.4% | [5] -2.15%

COC(=N)Cc1cc(OC)cc(OC)c1
inactive: [1] -2.45% | [2] 6.4% | [3] 7.45% | [4] -12.7% | [5] 21.2%

O=C1/C(=C\c2ccc(O)cc2)CCC/C1=C/c1ccc(Cl)c(Cl)c1
inactive: [1] -0.5% | [2] 27.4% | [3] 7.15% | [4] 35.5% | [5] -4.85%

O=[N+]([O-])c1cccc(-c2oc(C=Nc3ccccc3)c([N+](=O)[O-])c2-c2cccc([N+](=O)[O-])c2)c1
inactive: [1] -5% | [2] -0.8% | [3] 9.45% | [4] 14.4% | [5] 17.6%

CC1(C)OC2COC3(COC(C)(C)O3)C(O)C2O1 (stereo not given)
inactive: [1] -9.05% | [2] 0.2% | [3] 4.15% | [4] -3.7% | [5] -6.2%

CC1(C)N=C(N)N=C(N)N1c1cccc(CCC(=O)Nc2cccnc2)c1
inactive: [1] 19.4% | [2] 1.4% | [3] 5.2% | [4] 9.05% | [5] -4.5%

Cc1ccc(O)c(C(C)C)c1
inactive: [1] -26.4% | [2] -48.8% | [3] -34.4% | [4] -16.1% | [5] -40.2%

CCCCNC(=O)C1CCC(CC2CCCCC2)CC1 (stereo not given)
inactive: [1] 22.8% | [2] 28.7% | [3] 12.5% | [4] -3.3% | [5] 18.4%

O=C(/C=C(\O)c1ccc(Cl)cc1)C(=O)NN=C(c1ccccc1)c1ccccc1
inactive: [1] 39% | [2] 33.7% | [3] 3.1% | [4] 7.2% | [5] 14.5%

CC(=O)OCC1OC(OC(C)=O)C(N(C)C(C)=O)C(OC(C)=O)C1OC(C)=O (stereo not given)
inactive: [1] 32.8% | [2] 18.6% | [3] 26.8% | [4] 20.6% | [5] -0.55%

COC(=O)CC1C=CC(OC)[C@@]2(C)C(=O)C=C(C)C(=O)[C@@H]12 (stereo not given in full)
inactive: [1] 4.85% | [2] -1.95% | [3] 18.6% | [4] -16.6% | [5] 3.8% | [6] 3.15%

Cc1nnc(Nc2ccc(Cl)c(Cl)c2)s1
inactive: [1] -6.95% | [2] -20% | [3] 26.8% | [4] 12.3% | [5] 11.3%

OC(C/C(=N\Nc1ccccc1)c1ccc(Br)cc1)(C(F)(F)F)C(F)(F)F
active: [2] 97% | [3] 88.8% | [4] 85.7%
inactive: [1] 67.2% | [5] 44.9%

CC(C)Sc1nc2ccc(NC(=O)/C=C/C(=O)O)cc2s1
inactive: [1] 18.9% | [2] 8.65% | [3] 4.95% | [4] 14.1% | [5] 13.7%

C=C(/C=C/CCCC)NC(=O)OCc1ccccc1
inactive: [1] 13.4% | [2] 12.4% | [3] 8% | [4] -39.5% | [5] 1.25%

Cc1onc(-c2ccccc2)c1NC(=O)OC(C)c1cccnc1 (stereo not given)
inactive: [1] -6.3% | [2] -22.9% | [3] 3.7% | [4] 4.9% | [5] 18.1%

CCOC(=O)C(C(=O)OCC)C(C(=O)OCC)C(=O)OCC
inactive: [1] -22.7% | [2] 4.45% | [3] -6.2% | [4] -9.65% | [5] -14.5% | [6] -9.05%

O=C(O)c1ccc(SSc2ccc(C(=O)O)cn2)nc1
inactive: [1] 9.9% | [2] 19.1% | [3] -13.3% | [4] -8.5% | [5] 6.7%

CCOC(=O)/C=C/c1ccc([N+](=O)[O-])cc1
inactive: [1] 23.6% | [2] 26.6% | [3] 9.15% | [4] 2.55% | [5] -1.9%

CSc1ccc(NC(=O)Nc2ccc(Cl)cc2C(=O)c2ccccc2)cc1
active: [1] 96.5% | [2] 97.8% | [3] 93.7% | [4] 98% | [5] 88.5%

Cn1c(=O)c2c(ncn2C2C(=O)NNC2=O)n(C)c1=O
inactive: [1] -7.15% | [2] -8.45% | [3] -17.2% | [4] 2.35% | [5] 7.55%

OCC=C1CCCCCC1
inactive: [1] 4.9% | [2] 6.8% | [3] 1.5% | [4] -4.25% | [5] 12.3%

CC(C)=C/C(C)=N/Nc1ccc([N+](=O)[O-])cc1[N+](=O)[O-]
inactive: [1] 5.9% | [2] 5.6% | [3] 13.5% | [4] 2.05% | [5] 12.8%

Cc1ccc(C2(C#N)CCCC2)cc1
inactive: [1] 5.55% | [2] -1% | [3] 12% | [4] 3.85% | [5] 15.6%

O=C(O)c1cc(Cl)cc([N+](=O)[O-])c1
inactive: [1] 41.1% | [2] -3% | [3] 52.5% | [4] 19.3% | [5] 23%

Oc1ccc2c(c1)-c1ccccc1C2
inactive: [1] 38.8% | [2] 2.9% | [3] -4.5% | [4] 17.2% | [5] 37.3%

O=C(O)CCC12CCC(=O)C=C1NC(=O)CC2 (stereo not given)
inactive: [1] 1.55% | [2] -4.4% | [3] -7.2% | [4] -1.65% | [5] 0.15%

CC(C)(C)OC(=O)N(CCCCN(CCCNC(=O)C(F)(F)F)C(=O)OC(C)(C)C)CCCNC(=O)C(F)(F)F
inactive: [1] -14.9% | [2] 4.75% | [3] -14.3% | [4] 3.15% | [5] 4.6% | [6] -32%

O=C(O)C(C(=O)O)C1CCCCCC1
inactive: [1] -34.4% | [2] -6.6% | [3] -17.9% | [4] -29.9% | [5] -1.9% | [6] 14.2%

CS(=O)(=O)/C=C/c1ccccc1
inactive: [1] -19.4% | [2] -8.15% | [3] -7.35% | [4] 1.8% | [5] -2.1% | [6] 0.75%

Source: PubChem BioAssay (NCI)
